Experimental data published in PubChem BioAssay AID2314 (National Center for Advancing Translational Sciences (NCATS), 2010).
In all, about 300,000 compounds went through this assay and about 37,000 (12%) were called active. The full list was thinned out, with actives kept by preference. A number with no mark means an inactive call. No stated cut-off is given here; in the data, active means max response mostly above about 13% (no sharp cut-off); inactive means mostly below about 14%.

test: Cycloheximide Counterscreen for Small Molecule Inhibitors of Shiga Toxin; details: cell reporter, cycloheximide protein synthesis inhibition counterscreen; stronger effect = higher value; further: read at 38.3 µM for the half of the compounds with a filed dose; 0% is about no effect

Compound	max response
Cc1cccc(NC(=O)/C=C/c2ccc3c(c2)OCO3)n1	64.4% (active)
O=C(Cn1ccc2cc(S(=O)(=O)N3CCCC3)ccc21)NCc1ccccc1	12.1%
C/C(=N\Nc1ccc([N+](=O)[O-])cc1)c1ccc(-n2nncc2C(C)(C)C)cc1	-3.73%
O=C(NC(Cc1ccc(O)cc1)C(=O)O)/C(=C/c1ccccc1)NC(=O)c1ccccc1 (configuration not stated)	18.4%
COc1ccc(OC)c(NC(=O)CN(Cc2ccc(Cl)cc2)S(C)(=O)=O)c1	-2.07%
Cc1ccc(OCc2nnc(NC(=O)OCC(C)C)s2)cc1	-6.37%
Nc1nnc2c(C(F)(F)F)nc3ccccc3n12	-5.14%
Cc1nc(N2CCOCC2)nc2c1CCCC2	9.25%
COc1ccc(-c2c(C(C)=O)c(C)nc3sc4c(=O)n(-c5ccc(C)cc5)nnc4c23)cc1	-1.79%
CC(CCn1cccn1)NC(=O)CCc1nnc(CCc2ccccc2)o1 (configuration not stated)	5.1%
CC(=O)Nc1ccc(N2C(=O)CC(Sc3nccc(C)n3)C2=O)cc1 (configuration not stated)	-0.348%
c1ccc2c(c1)CSc1sccc1C2=C1CCNCC1	-3.55%
O=C(Nc1nc2ccc([N+](=O)[O-])cc2s1)c1ccncc1	23.5% (active)
O=C(NNC1CC(=O)N(c2cccc(Cl)c2)C1=O)c1cccnc1 (configuration not stated)	0.896%
COCc1cc(C(C)=O)ccc1OC	-7.85%
CCC(NC(=O)c1cc(COc2ccc(F)c(F)c2)on1)c1ccncc1 (configuration not stated)	33.7% (active)
COCCn1c(=NC(=O)c2ccccc2[N+](=O)[O-])sc2cc(S(C)(=O)=O)ccc21	25.9% (active)
COc1cc(C2C3=C(CCCC3=O)OC3=C2C(=O)CCC3)ccc1OCC(=O)Nc1ccccc1	4.65%
O=C(Nc1ccc2oc(-c3ccccc3F)nc2c1)c1ccco1	47.3% (active)
CC1(C)C(C=C(Cl)Cl)C1C(=O)N(Cc1ccc(Cl)cc1)C1CCS(=O)(=O)C1 (configuration not stated)	3.61%
CC1CCN(C(=O)Cn2nnnc2CN2CCOCC2)CC1	-2.13%
Cc1c(NC(=O)Nc2cccc([N+](=O)[O-])c2)c(=O)n(-c2ccccc2)n1C	3.26%
CN(C)/C=C(/C(=O)c1ccc(F)cc1)S(=O)(=O)c1ccc(F)cc1	27.7% (active)
CC1CC(=O)N(CC(=O)Nc2cccc(Cl)c2)c2ccccc2S1(=O)=O (configuration not stated)	-1.52%

Compound	max response
CC(C)OCCCNc1ncnc2c1[nH]c1ccc(F)cc12	39% (active)
CCOc1cc(NC(=O)c2ccccc2C(=O)O)c(OCC)cc1NC(=O)c1ccccc1F	-0.886%
CC/C(=N\NC(=O)c1ccccc1Cl)c1ccc(Br)s1	-0.594%
Cc1ccccc1NC(=O)c1ccc(COc2ccc3c(C)cc(=O)oc3c2)cc1	-0.998%
CC(CCc1ccccc1)NC(=O)COC(=O)c1ccc(F)cc1 (configuration not stated)	-6.34%
CCOc1ccccc1Nc1ccc2nonc2c1[N+](=O)[O-]	-3.05%
CC(C)NS(=O)(=O)c1ccc(NC(=O)c2cccnc2)cc1	-3.02%
N#Cc1ccc(CSc2nnc3ccccn23)cc1	5.39%
COc1ccc(N(CC(=O)Nc2cc(OC)cc(OC)c2)S(=O)(=O)c2c(C)n[nH]c2C)cc1	-1.21%
CCC(=O)NCCc1nc2ccccc2n1CC	-2.66%
CCN1CCN(CCNC(=O)c2ccc(/C=C3/Sc4ccccc4N(Cc4cccc(C)c4)C3=O)cc2)CC1	-11.9%
O=C(Nc1ccc2c(c1)OCCO2)C1CCCN(c2ncccn2)C1 (configuration not stated)	22% (active)
Cc1ccc(-n2c(O)c(C=NCC3CCCO3)c(=O)[nH]c2=O)c(C)c1 (configuration not stated)	-0.95%
O=C(NNC(=S)NC(=O)c1cn(-c2ccccc2)nc1-c1ccccc1)c1ccncc1	2.78%
COC(=O)c1ccccc1NC(=S)NC(=O)c1ccccc1F	-2.77%
C/C(=N\NC(=O)c1cc(-c2ccc(O)cc2)nc2ccccc12)c1cccnc1	17%
Cc1nn(CCOc2ccccc2)c(=O)n1-c1ccccc1F	49.6% (active)
COc1ccc(OCc2nnc3n2N=C(c2ccccc2)C(CC(=O)O)S3)cc1 (configuration not stated)	-4.15%
N#Cc1cccc(NC(=O)CN2CCCCCC2)c1	4.22%
CC(=O)c1c(C)oc2ccc(NS(=O)(=O)c3ccccc3)cc12	-4.79%
Cc1ccc(-c2nc(-c3cccnc3)sc2CC(=O)Nc2ccc(C)c(Cl)c2)cc1	8.82%
CC(NC(=S)Nc1ccc(S(N)(=O)=O)cc1)c1ccc2c(c1)OCO2 (configuration not stated)	-3.68%
CN(C)/N=C/c1cc(Cl)cc([N+](=O)[O-])c1O	-1.13%
